# PubChem BioAssay AID1159580 (chemical genetic matrix, 2015)
# Out of some 5,500 compounds screened, about 2,000 (36%) were called active. Not shown: some 18% with an inconclusive outcome. The list shows a part of the results. A number with no mark means an inactive call. Rule as the data show it: active = normalized growth mostly below about 0.91 (no sharp cut-off); inconclusive = no clear call, values can overlap the other calls; inactive = mostly above about 0.92.
# Test: chemical genetic growth profiling, strain panel (AID 1159580);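 also: tested at 20 µM; growth read once vehicle control cultures reached saturation at 30 °C; 1 = growth at the plate median or of vehicle wells; lower values mean less growth of the strain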
# Conditions: growth OD
structure (smiles),measurement,setting,value
CCn1nc(C)cc1C(=O)O,normalized growth,"S. cerevisiae deletion strains, locus YAL013W, strain DEP1, hits give low values",0.992
same,normalized growth,"S. cerevisiae deletion strains, locus YBR229C, strain ROT2, hits give low values",1.01
same,normalized growth,"S. cerevisiae deletion strains, locus YDL101C, strain DUN1, hits give low values",1.03
same,normalized growth,"S. cerevisiae deletion strains, locus YDR150W, strain NUM1, hits give low values",0.914
same,normalized growth,"S. cerevisiae deletion strains, locus YEL061C, strain CIN8, hits give low values",1.03
same,normalized growth,"S. cerevisiae deletion strains, locus YGR078C, strain PAC10, hits give low values",1.02
same,normalized growth,"S. cerevisiae deletion strains, locus YHR030C, strain SLT2, hits give low values",1.07
same,normalized growth,"S. cerevisiae deletion strains, locus YHR087W, strain rtc3, hits give low values",1.01
same,normalized growth,"S. cerevisiae deletion strains, locus YJL187C, strain SWE1, hits give low values",1.02
same,normalized growth,"S. cerevisiae deletion strains, locus YJR043C, strain POL32, hits give low values",0.962
same,normalized growth,"S. cerevisiae deletion strains, locus YJR075W, strain HOC1, hits give low values",1.02
same,normalized growth,"S. cerevisiae deletion strains, locus YKL190W, strain CNB1, hits give low values",1.02
same,normalized growth,"S. cerevisiae deletion strains, locus YLR039C, strain RIC1, hits give low values",1.1
same,normalized growth,"S. cerevisiae deletion strains, locus YLR058C, strain SHM2 (second series), hits give low values",1.02
same,normalized growth,"S. cerevisiae deletion strains, locus YLR085C, strain ARP6, hits give low values",1.3 [resistant] (active)
same,normalized growth,"S. cerevisiae deletion strains, locus YLR262C, strain YPT6, hits give low values",1.07
same,normalized growth,"S. cerevisiae deletion strains, locus YML094W, strain GIM5, hits give low values",1.02
same,normalized growth,"S. cerevisiae deletion strains, locus YMR219W, strain ESC1, hits give low values",1.01
same,normalized growth,"S. cerevisiae deletion strains, locus YMR263W, strain SAP30, hits give low values",0.987
same,normalized growth,"S. cerevisiae deletion strains, locus YMR307W, strain GAS1, hits give low values",1.24
same,normalized growth,"S. cerevisiae deletion strains, locus YNL153C, strain GIM3, hits give low values",1
same,normalized growth,"S. cerevisiae deletion strains, locus YNL298W, strain CLA4 (second series), hits give low values",1.04
same,normalized growth,"S. cerevisiae deletion strains, locus YNL322C, strain KRE1, hits give low values",0.999
same,normalized growth,"S. cerevisiae deletion strains, locus YNR030W, strain Alg12, hits give low values",1.02
same,normalized growth,"S. cerevisiae deletion strains, locus YPL055C, strain LGE1, hits give low values",0.931
same,normalized growth,"S. cerevisiae deletion strains, locus YPL241C, strain CIN2, hits give low values",1.03
same,normalized growth,"S. cerevisiae deletion strains, locus YPR135W, strain CTF4, hits give low values",0.994
same,normalized growth,"S. cerevisiae strains, strain wild type, hits give low values",1.02
